# Source: PubChem BioAssay (Tox21)
# Inconclusive results are not listed. A call without a number means that no potency is given here. The source holds several records for some structures; these can differ, active in one and inactive in another. Activity calls are given as the source filed them. Unless noted, calls come from the whole dose curve.
# Tests used:
# [1] = qHTS assay to identify small molecule agonists of the vitamin D receptor (VDR) signaling pathway - cell viability counter screen (AID 743224; active = well fitted curve in the direction sought with a large enough effect in the repeat runs; an effect the other way counts as inactive or inconclusive; note: series mostly up to about 63 µM; nearly all actives have a fitted effect of over 50% in size)
# Summary of the method: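 In parallel with the bla FRET readout, cytotoxicity toward VDR-bla cells after 16 h compound exposure was assessed by CellTiter-Glo, with luminescence recorded after a 30 min room-temperature incubation.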
# [2] = qHTS assay to identify small molecule antagonists of the vitamin D receptor (VDR) signaling pathway - cell viability counter screen (AID 743225; active = well fitted curve in the direction sought with a large enough effect in the repeat runs; an effect the other way counts as inactive or inconclusive; note: nearly all actives have a fitted effect of over 50% in size)
# Summary of the method: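 Parallel cytotoxicity test: VDR-UAS-bla HEK 293T, 3 nM (final) 1-alpha,25-dihydroxyvitamin D3 with test compound, 16 h, 37C. Endpoint is CellTiter-Glo luminescence in the same wells.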
# [3] = qHTS assay to identify small molecule agonists of the NFkB signaling pathway - cell viability counter screen (AID 1159515); note: series mostly up to about 61 µM; nearly all actives have a fitted effect of over 55% in size
# Summary of the method: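 Plate 2,000 NFkB-bla ME-180 cells/well; incubate overnight. Add compounds, 5 hr at 37 C. Add FRET substrate, 1.5 hr RT. Add CellTiter-Glo, 30 min RT; read luminescence.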
# [4] = qHTS assay to identify small molecule agonists of the endoplasmic reticulum stress response signaling pathway (AID 1159516; active = well fitted activation curve with a large enough effect in the signal ratio in the repeat runs, not every such curve was filed as active; the % refers to the signal ratio)
# Summary of the method: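 Beta-lactamase expression from the ER stress response element in HeLa reporter cells is quantified with the LiveBLAzer B/G FRET substrate, read at 405 nm excitation after 2 hr at room temperature, following 5 hr compound treatment at 37 C.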
# [5] = qHTS assay to identify small molecule agonists of the endoplasmic reticulum stress response signaling pathway - cell viability counter screen (AID 1159517); note: series mostly up to about 61 µM; nearly all actives have a fitted effect of over 50% in size
# Summary of the method: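 ESRE-bla HeLa cells (1,500/well) were plated overnight at 37 C and exposed to compounds for 5 hr. After the 2 hr beta-lactamase substrate read, CellTiter-Glo went into the same wells, and luminescence was read after 30 min at room temperature.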
# [6] = qHTS assay to identify small molecule antagonists of the retinoid-related orphan receptor gamma (ROR-gamma) signaling pathway - cell viability counter screen (AID 1159520; active = well fitted curve in the direction sought with a large enough effect in the repeat runs; an effect the other way counts as inactive or inconclusive; note: nearly all actives have a fitted effect of over 50% in size)
# Summary of the method: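 Cytotoxicity was read from cellular ATP (CellTiter-Glo luminescence) after 16 hr at 37 C with 1 uM doxycycline induction. The inducer was added 2 hr after compound transfer to Tet-on ROR gamma CHO cells.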
# [7] = biological target: Nuclear receptor ROR-gamma (Homo sapiens) (UniProt P51449); assay: qHTS assay to identify small molecule antagonists of the retinoid-related orphan receptor gamma (ROR-gamma) signaling pathway (AID 1159521; active = well fitted curve in the direction sought with a large enough effect in the repeat runs; an effect the other way counts as inactive or inconclusive; note: nearly all actives have a fitted effect of over 50% in size; note: potency is the fitted concentration of half-maximal effect;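 for activity change, negative = inhibition: CHO cells with doxycycline inducible ROR-gamma driving an RORE luciferase reporter; top concentration of the series differs between compounds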)
# Summary of the method: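 Decreased RORE-driven luciferase luminescence indicates antagonism. Tet-on RORγ CHO cells received compound, then 1 uM final doxycycline 2 h later; signal read after 16 h incubation.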
# [8] = qHTS assay to identify small molecule agonists of the AP-1 signaling pathway - cell viability counter screen (AID 1159525); note: nearly all actives have a fitted effect of over 55% in size
# Summary of the method: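 Intracellular ATP by Cell Titer Glo luminescence (30 min, RT) in the same ME-180 AP-1-bla wells after the 5 h compound exposure at 37 °C. Normalised to tetra n-octyl ammonium bromide and DMSO controls.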
# [9] = qHTS assay to identify small molecule agonists of the AP-1 signaling pathway (AID 1159526)
# [10] = biological target: Retinoic acid receptor RXR-alpha (Homo sapiens) (UniProt P19793); assay: qHTS assay to identify small molecule agonists of the RXR signaling pathway (AID 1159527); note: nearly all actives have a fitted effect of over 35% in size; note: potency is the fitted concentration of half-maximal effect
# Summary of the method: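 16 hr incubation of compound-treated RXR-alpha-UAS-bla HEK 293T cells (2% charcoal-stripped FBS, 37 C) preceded a 2 hr room-temperature LiveBLAzer FRET substrate step and blue/green fluorescence measurement.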
# Sequence of Retinoic acid receptor RXR-alpha (Homo sapiens) (P19793 whole entry, looked up): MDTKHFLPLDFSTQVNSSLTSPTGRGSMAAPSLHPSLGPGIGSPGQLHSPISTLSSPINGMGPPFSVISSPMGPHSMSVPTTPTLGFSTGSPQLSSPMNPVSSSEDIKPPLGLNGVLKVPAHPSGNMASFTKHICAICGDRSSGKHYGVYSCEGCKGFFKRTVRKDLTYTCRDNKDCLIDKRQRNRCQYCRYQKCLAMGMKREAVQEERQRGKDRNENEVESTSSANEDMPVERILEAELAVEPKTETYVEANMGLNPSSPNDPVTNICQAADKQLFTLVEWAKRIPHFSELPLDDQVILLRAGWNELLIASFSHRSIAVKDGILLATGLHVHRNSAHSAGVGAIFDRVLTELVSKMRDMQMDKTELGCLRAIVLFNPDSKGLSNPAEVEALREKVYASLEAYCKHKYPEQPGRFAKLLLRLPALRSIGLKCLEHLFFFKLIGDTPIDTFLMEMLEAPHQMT
Structure (SMILES),Potency [1],Potency [2],Potency [3],Potency [4],Potency [5],Potency [6],Potency [7],Potency [8],Potency [9],Potency [10],"activity, negative = cytotoxicity [6]","activity change, negative = inhibition [7]","viability change, negative = cytotoxic [8]",activation [9],activation [10]
O=C(O)c1ccc(=O)[nH]c1,inactive,inactive,inactive,inactive,inactive,inactive,inactive,inactive,inactive,inactive,,,,,
CCOc1cccc(C2(N3CCN(c4ccccc4)CC3)CCC(C)CC2)c1 (stereo unspecified),inactive,inactive,inactive,inactive,inactive,inactive,inactive,inactive,inactive,inactive,,,,,
C=CCSSCC=C,inactive,inactive,inactive,inactive,inactive,inactive,inactive,inactive,inactive,inactive,,,,,
COc1cc(CC#N)cc(OC)c1OC,inactive,inactive,inactive,inactive,inactive,inactive,inactive,inactive,inactive,inactive,,,,,
CC(C)OC(=O)Cc1ccccc1,inactive,inactive,inactive,inactive,inactive,inactive,inactive,inactive,inactive,inactive,,,,,
Oc1cccc(Cl)c1,inactive,,inactive,inactive,inactive,inactive,inactive,inactive,inactive,inactive,,,,,
CC(C)(C)c1ccc(CCOc2ncnc3ccccc23)cc1,inactive,inactive,inactive,inactive,inactive,inactive,inactive,inactive,inactive,inactive,,,,,
O=[N+]([O-])c1cc(Cl)c(Cl)cc1Cl,inactive,inactive,inactive,inactive,inactive,inactive,inactive,inactive,inactive,inactive,,,,,
O=C(O)C(F)(F)C(F)(F)C(F)(F)C(F)(F)C(F)(F)F,inactive,inactive,inactive,inactive,inactive,inactive,inactive,inactive,inactive,inactive,,,,,
Nc1ccccc1C(=O)OCC(O)CO (stereo unspecified),inactive,inactive,inactive,inactive,inactive,inactive,inactive,inactive,inactive,inactive,,,,,
CC(C)(c1ccccc1)c1cc(-n2nc3ccccc3n2)c(O)c(C(C)(C)c2ccccc2)c1,inactive,,inactive,inactive,inactive,inactive,inactive,inactive,inactive,inactive,,,,,
CN1C(=O)CN=C(c2ccccc2)c2cc([N+](=O)[O-])ccc21,inactive,inactive,inactive,inactive,inactive,inactive,inactive,inactive,inactive,inactive,,,,,
CC(Oc1cc(Cl)c(Cl)cc1Cl)C(=O)O (stereo unspecified),inactive,inactive,inactive,inactive,inactive,inactive,inactive,inactive,inactive,inactive,,,,,
CCOC(=O)C1OC1(C)c1ccccc1 (stereo unspecified),inactive,inactive,inactive,inactive,inactive,inactive,inactive,inactive,inactive,13.9 µM (active) and inactive,,,,,
Nc1c(Br)cc(Br)c2c1C(=O)c1ccccc1C2=O,inactive,inactive,inactive,inactive,inactive,,,,,,-2.6% [at 19 µM] (inactive),13.2% [at 19 µM] (inactive),1.64% [at 15.8 µM] (inactive),0.821% [at 15.8 µM] (inactive),1.05% [at 15.8 µM] (inactive)
CCOP(=O)(O)C(N)=O,inactive,inactive,inactive,inactive,inactive,inactive,inactive,inactive,inactive,inactive,,,,,
CCCCOC(=O)CCC(=O)OCCCC,inactive,inactive,inactive,inactive,inactive,inactive,inactive,inactive,inactive,inactive,,,,,

Structure (SMILES),Potency [1],Potency [2],Potency [3],Potency [4],Potency [5],Potency [6],Potency [7],Potency [8],Potency [9],Potency [10],"activity, negative = cytotoxicity [6]","activity change, negative = inhibition [7]","viability change, negative = cytotoxic [8]",activation [9],activation [10]
OCCCl,inactive,inactive,inactive,inactive,inactive,inactive,inactive,inactive,inactive,19.5 µM (active),,,,,
C#C[C@]1(O)CC[C@H]2[C@@H]3CCC4=CC(=O)CCC4=C3C=C[C@@]21CC,inactive,inactive,inactive,inactive,inactive,inactive,9.44 µM (active),inactive,inactive,inactive,,,,,
CC(C)(C)NCC(O)c1cc(Cl)c(N)c(C(F)(F)F)c1 (stereo unspecified),inactive,inactive,inactive,inactive,inactive,inactive,inactive,inactive,inactive,inactive,,,,,
CCSCc1ccccc1OC(=O)NC,inactive,inactive,inactive,inactive,inactive,inactive,inactive,inactive,inactive,inactive,,,,,
N#CC(C#N)=Cc1ccc(O)c(O)c1,inactive,,inactive,inactive,inactive,inactive,inactive,inactive,inactive,inactive,,,,,
Cc1cccc(C)c1NC1=NCCCS1,inactive,inactive,inactive,inactive,inactive,inactive,inactive,inactive,inactive,inactive,,,,,
CN(C1CCCCC1)C1CCCCC1,inactive,inactive,inactive,inactive,inactive,inactive,inactive,inactive,inactive,inactive,,,,,
O=S(=O)(Cl)Cl,inactive,inactive,inactive,inactive,inactive,inactive,inactive,inactive,inactive,inactive,,,,,
O=C(Cc1ccccc1)OCCc1ccccc1,inactive,inactive,inactive,inactive,inactive,inactive,inactive,inactive,inactive,inactive,,,,,
CC(C)c1ccc(NC(=O)N(C)C)cc1,inactive,inactive,inactive,inactive,inactive,inactive,inactive,inactive,inactive,inactive,,,,,
CCC(=O)O[C@@H]1C=C2CCC3C(CCC4(C)C3CC[C@@H]4OC(=O)CC)C2CC1 (stereo partly specified),inactive,inactive,inactive,inactive,inactive,inactive,inactive,inactive,inactive,inactive,,,,,
COC(=O)C1(O)c2ccccc2-c2ccccc21,inactive,inactive,inactive,inactive,inactive,inactive,inactive,inactive,inactive,inactive,,,,,
NP(N)(=O)NC(=O)c1ccc(F)cc1,inactive,inactive,inactive,inactive,inactive,inactive,inactive,inactive,inactive,inactive,,,,,
C#CC(O)(C=CCl)CC (stereo unspecified),inactive,inactive,inactive,inactive,inactive,inactive,inactive,inactive,inactive,inactive,,,,,
Nc1cc(Cl)cc(C(=O)O)c1Cl,inactive,inactive,inactive,inactive,inactive,inactive,inactive,inactive,inactive,inactive,,,,,
O=C=NC1CCCCC1,,inactive,inactive,inactive,inactive,inactive,inactive,inactive,inactive,inactive,,,,,
O=C(NCNC(=O)NC1C(=O)NC(=O)N1CO)NC1C(=O)NC(=O)N1CO (stereo unspecified),inactive,inactive,inactive,inactive,inactive,inactive,inactive,inactive,inactive,inactive,,,,,
